About 530 (0.24%) of roughly 220,000 compounds were called active. Cut-off read from the data, not from the text of the source: active = inhibition above about 13%; inconclusive = no clear call, values can overlap the other calls; inactive = below that. The full list was thinned out, with actives kept by preference. Entries with a potency or affinity are not part of this list.
What follows are compounds tested against Bifunctional protein GlmU (Mycobacterium tuberculosis (strain ATCC 25618 / H37Rv)) (UniProt P9WMN3) (assay: inhibition of mycobacterial GlmU enzyme – biochemical, glucosamine-1-phosphate acetyltransferase (AID 1376;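 note: 0% = complete reaction with vehicle and 100% = reaction without substrate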)). Details: M. tuberculosis GlmU acetyltransferase enzyme assay; active compounds read high;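 tested at 30 µM in the primary screen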.
Bifunctional protein GlmU (Mycobacterium tuberculosis (strain ATCC 25618 / H37Rv)), sequence (P9WMN3 whole entry, looked up): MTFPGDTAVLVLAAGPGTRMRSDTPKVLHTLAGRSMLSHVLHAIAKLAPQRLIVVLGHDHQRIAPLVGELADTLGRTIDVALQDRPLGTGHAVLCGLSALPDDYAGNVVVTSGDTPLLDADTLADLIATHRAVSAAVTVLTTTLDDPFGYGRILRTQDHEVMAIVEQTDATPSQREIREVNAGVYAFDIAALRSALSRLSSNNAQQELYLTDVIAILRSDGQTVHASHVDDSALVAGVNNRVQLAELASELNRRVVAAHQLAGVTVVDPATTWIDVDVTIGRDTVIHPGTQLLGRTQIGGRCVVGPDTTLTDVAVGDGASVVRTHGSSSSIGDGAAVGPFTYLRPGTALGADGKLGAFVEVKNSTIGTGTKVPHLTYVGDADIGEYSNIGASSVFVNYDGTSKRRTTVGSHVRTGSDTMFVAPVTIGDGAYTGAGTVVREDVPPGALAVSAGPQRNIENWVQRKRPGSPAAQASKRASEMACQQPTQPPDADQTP
For `CCOC(=O)c1cc(-c2ccc(F)cc2)n(CC(=O)Nc2nccs2)c1C`, the inhibition was -5.76% (inactive).
In the case of `CCn1c2ccc(Cl)cc2c2nc3ccccc3nc21`, the inhibition is reported as 2.14% (inactive).
With `CN(c1ccccc1)S(=O)(=O)c1ccc(NC(=S)Nc2ccccc2)cc1` the inhibition was 18.1% (active).
`CCC(C)(C(=O)NC1CCCCC1)N(C(=O)c1ccccn1)c1ccccc1` (stereo not given) was tested, and the inhibition was 2.61% (inactive).
`COC1=CC(=O)C(O)=C(CCCCCCC/C=C/CCCCCCCC2=C(O)C(=O)C=C(OC)C2=O)C1=O` was tested, and the inhibition was 14.3% (active).
`Cc1cc(C)n(-c2nc(C)nc(N)n2)n1` was tested, and the inhibition was -5.19% (inactive).
With `CCN(CC)c1ccc(/C=N/N2CCN(Cc3ccccc3Cl)CC2)c(O)c1` the inhibition was 14.1% (active).
`CCn1c(SCC(=O)c2ccc(Cl)cc2)nnc1-c1cccs1` was tested, and the inhibition was -2.46% (inactive).
With `Cc1cccc(-n2c(-c3ccoc3C)n[nH]c2=S)c1` the inhibition was 11.9% (inactive).
`O=C(O)c1ccc(N=Cc2c(O)n(Cc3ccc(F)cc3)c(=O)[nH]c2=O)cc1` was tested, and the inhibition was -1% (inactive).
In the case of `COc1ccc(CCC(=O)Nc2cc(Cl)ccc2N2CCN(C)CC2)cc1`, the inhibition is reported as -2.71% (inactive).
With `Cc1nc2c(c(=O)[nH]1)C(c1ccccc1Cl)c1c(c3ccccc3oc1=O)O2` (stereo not given) the inhibition was 2.13% (inactive).
In the case of `CSc1ccc(C(=O)C2CCCN(Cc3cnc(SC)nc3)C2)cc1` (stereo not given), the inhibition is reported as -1.56% (inactive).
In the case of `O=S1(=O)CCN(Cc2cccc(Cl)c2)CC1`, the inhibition is reported as -7.45% (inactive).
In the case of `Cc1cc(=O)n2[nH]c(=O)c(N=Nc3ccccc3)c2[nH]1`, the inhibition is reported as 4.01% (inactive).
With `CCSc1nnc(NS(=O)(=O)c2ccc(C)cc2)s1` the inhibition was -1.65% (inactive).
`CCOC(=O)c1cc2sccc2n1CC(=O)C(C)(C)C` was tested, and the inhibition was -4.29% (inactive).
For `CCCNC(=S)Nc1ccc(CC(=O)OC)cc1`, the inhibition was -4.55% (inactive).
For `FC(F)(F)c1ccccc1NC(=S)N/N=C1\CC2CC=CC12` (stereo not given), the inhibition was -4.32% (inactive).
`CCCOP(=O)(c1ccccc1)c1ccccc1` was tested, and the inhibition was 0.12% (inactive).
In the case of `COc1cccc2c1OC1(C)CC2NC(=O)N1` (stereo not given), the inhibition is reported as 7.2% (inactive).
In the case of `Cc1cc(N2CCOCC2)ccc1/C=C1/SC(=O)NC1=O`, the inhibition is reported as -0.05% (inactive).
With `O=C(/C(=N/N=C/c1ccc(O)c(O)c1O)c1ccccc1)c1ccccc1` the inhibition was 7.49% (inactive).
For `CCCCOc1ccc(C(=O)N2CC(C)OC(C)C2)cc1` (stereo not given), the inhibition was 6.38% (inactive).
With `CCOC(=O)C1CCN(C(=O)Nc2ccc3nc(-c4ccco4)c(-c4ccco4)nc3c2)CC1` the inhibition was 11.1% (inactive).
`Cc1ccc(C)c(C2=CSC3=NS(=O)(=O)CCN23)c1` was tested, and the inhibition was 14.7% (active).
`Nc1ccc(C(=O)O)cc1[N+](=O)[O-]` was tested, and the inhibition was -10.2% (inactive).
In the case of `COc1ccccc1Nc1nc(N)nc(CN2CCOCC2)n1`, the inhibition is reported as -4.21% (inactive).
`COc1ccc(/C=N/N=C2/NC(=O)C(CC(=O)O)S2)cc1OS(=O)(=O)c1ccccc1` (stereo not given) was tested, and the inhibition was 3.56% (inactive).
With `O=C1NC(Cc2c[nH]c3ccccc23)C(=O)N1Cc1ccc(CN2C(=O)NC(Cc3c[nH]c4ccccc34)C2=O)cc1` (stereo not given) the inhibition was 3.5% (inactive).

Source: PubChem BioAssay AID1376 (SRMLSC, 2008)
